About 83,000 compounds went through this panel and 20% of them were active in at least one assay; those are over-represented in the sample as a whole.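 Each cell line was grown in a 96-well plate and treated with one concentration of compound for 48 hours. Values below 10 were considered active.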 A number with no mark means an inactive call. Calls of active or inactive are those of the source.

Among the test systems are DU-145 prostate; K-562 leukemia; MALME-3M melanoma; MDA-MB-231 breast; RXF 393 renal; SF-268 CNS; SF-295 CNS; SF-539 CNS; UACC-257 melanoma; M14 melanoma; HCT-15 colon; HT29 colon; SNB-75 CNS; SNB-19 CNS; U251 CNS; SK-MEL-5 melanoma; UACC-62 melanoma; LOX IMVI melanoma; SK-MEL-28 melanoma; PC-3 prostate.
Holding throughout (test): NCI-60 one-dose screen, 48 h (100 = growth as untreated, 0 = no growth, -100 = all killed)
Common to all, as to conditions: 10 µM unless noted

For `O=C1/C(=C/c2ccccn2)NC(=S)N1c1ccccc1Cl`, the growth in the experiment with DU-145 prostate is 54.1%; with K-562 leukemia it was 39.7%; in the experiment with MALME-3M melanoma it was 67.7%; in the experiment on MDA-MB-231 breast it was 36.4%; with RXF 393 renal it was -7.86% (active); with SF-268 CNS, 83.5%. Also, the growth in the experiment with SF-295 CNS is 55.9%; with SF-539 CNS, 67.3%; in the experiment with UACC-257 melanoma, 74.5%; with M14 melanoma, 42.3%; in the experiment with HCT-15 colon, 38.2%; in the experiment with HT29 colon, 71.1%. The growth with SNB-75 CNS was 82%; with SNB-19 CNS, 58.6%; in the experiment with U251 CNS, 34.6%; with SK-MEL-5 melanoma, 57.9%; in the experiment on UACC-62 melanoma, 66.7%; with LOX IMVI melanoma, 12.1%. Further, in the experiment with SK-MEL-28 melanoma, the growth is 74%.

For `O=C1Nc2ccccc2C1(c1c[nH]c2ccccc12)c1c[nH]c2ccccc12`, the growth in the experiment with DU-145 prostate is 29.6%; in the experiment on K-562 leukemia it was 42.9%; with MALME-3M melanoma, 81.8%; in the experiment on MDA-MB-231 breast, 49%; with RXF 393 renal, -53% (active); with SF-268 CNS, 53.2%. Also, the growth in the experiment on SF-295 CNS was 86.3%; in the experiment with SF-539 CNS, 47.1%; in the experiment on UACC-257 melanoma, 94.6%; in the experiment with M14 melanoma it was 66%; with HCT-15 colon, 32.2%; with HT29 colon, 53.3%. Besides, the growth was -12.9% (active) with SNB-75 CNS; 81.5% with SNB-19 CNS; 73.7% with U251 CNS; 89.4% in the experiment on SK-MEL-5 melanoma; 70.3% in the experiment with UACC-62 melanoma; 8.4% (active) in the experiment on LOX IMVI melanoma. For the same molecule, in the experiment with SK-MEL-28 melanoma, the growth is 108%.

Regarding `Cc1cccc(Oc2ccc(Nc3ncnc4ccc(NC(=O)CN5CCN(C)CC5)cc34)cc2Cl)c1`, the growth with DU-145 prostate is 33.2%; with K-562 leukemia, -6.17% (active); with MALME-3M melanoma, -72.6% (active); with MDA-MB-231 breast, -47.2% (active); with RXF 393 renal, -65.6% (active); in the experiment on SF-268 CNS, 42%. For the same molecule, the growth in the experiment on SF-295 CNS is 63.9%; in the experiment on SF-539 CNS it was -77.1% (active); in the experiment with UACC-257 melanoma it was -66.4% (active); with M14 melanoma, -72.7% (active); in the experiment with HCT-15 colon, 5.82% (active); in the experiment with HT29 colon, -30.1% (active). Also, the growth is 80.8% with SNB-75 CNS; 28.4% with SNB-19 CNS; 9.58% (active) in the experiment on U251 CNS; -76.7% (active) in the experiment on SK-MEL-5 melanoma; -27.4% (active) in the experiment with UACC-62 melanoma; -94.2% (active) with LOX IMVI melanoma. Moreover, in the experiment on SK-MEL-28 melanoma, the growth is -84.6% (active).

As to `CCN(CC)CCCN1C(=O)c2c(c(C)c3c(oc4ccc(O)cc43)c2C)C1=O`, the growth was -58.8% (active) in the experiment with DU-145 prostate; 3.9% (active) in the experiment on K-562 leukemia; 87% in the experiment with MALME-3M melanoma; -80.9% (active) with MDA-MB-231 breast; 61.3% with RXF 393 renal; 66% with SF-268 CNS. For the same molecule, the growth in the experiment on SF-295 CNS is 109%; in the experiment with SF-539 CNS it was 1.71% (active); in the experiment on UACC-257 melanoma, 102%; in the experiment on M14 melanoma, 86.6%; in the experiment with HCT-15 colon it was -77.5% (active); with HT29 colon, -40.3% (active). The growth in the experiment with SNB-75 CNS was 90.4%; in the experiment with SNB-19 CNS it was 77.4%; in the experiment on PC-3 prostate, 79.7%; with SK-MEL-5 melanoma, 48.4%; in the experiment with UACC-62 melanoma, 96%; in the experiment with LOX IMVI melanoma, -95.8% (active). Besides, in the experiment with SK-MEL-28 melanoma, the growth was 81.8%.

In the case of `CC1(C)CC2=C3C=C[C@@H]4[C@@]5(C)CCC(=O)C(C)(C)[C@@H]5CC[C@@]4(C)[C@]3(C)CC[C@@]2(C(=O)O)C[C@H]1O`, the growth in the experiment on DU-145 prostate was 65%; in the experiment with K-562 leukemia, 33.1%; in the experiment on MALME-3M melanoma, 3.59% (active); with MDA-MB-231 breast it was -8.81% (active); in the experiment on RXF 393 renal, 29.1%; with SF-268 CNS, 32.6%. For the same molecule, the growth with SF-295 CNS is 20.5%; in the experiment on SF-539 CNS, 34.8%; with UACC-257 melanoma it was 10.5%; with M14 melanoma, 17.6%; in the experiment with HCT-15 colon, 6.74% (active); in the experiment on HT29 colon, 14%. Besides, the growth in the experiment with SNB-75 CNS was 19.2%; in the experiment on SNB-19 CNS, 32.1%; with U251 CNS, 22.6%; in the experiment on SK-MEL-5 melanoma it was 14%; in the experiment with UACC-62 melanoma, 20.6%; with LOX IMVI melanoma, 7.33% (active). Also, in the experiment on SK-MEL-28 melanoma, the growth was 25%.

For the molecule `CC(=O)/C(=C/c1ccc([N+](=O)[O-])cc1)C(=O)c1ccccc1`, the growth in the experiment on DU-145 prostate was 92.6%; in the experiment on K-562 leukemia it was 31.3%; in the experiment with MALME-3M melanoma, 89.1%; with MDA-MB-231 breast, 91.4%; in the experiment on RXF 393 renal it was 74.2%; in the experiment on SF-268 CNS, 76.1%. Moreover, the growth was 93.3% in the experiment with SF-295 CNS; 102% in the experiment with SF-539 CNS; 76.3% in the experiment with UACC-257 melanoma; 79.8% in the experiment on M14 melanoma; 60.6% with HCT-15 colon; 41.1% in the experiment with HT29 colon. In addition, the growth in the experiment on SNB-75 CNS is 88.5%; with SNB-19 CNS it was 92.5%; with PC-3 prostate, 63.4%; in the experiment on SK-MEL-5 melanoma, 87.5%; in the experiment with UACC-62 melanoma, 77.2%; in the experiment on LOX IMVI melanoma it was -28.5% (active). For the same molecule, the growth in the experiment on SK-MEL-28 melanoma is 91.6%.

Regarding `C=C(CNCCc1ccc(O)cc1)[C@@H]1CC[C@]2(CO)CC[C@]3(C)[C@H](CC[C@@H]4[C@@]5(C)CCC(=O)C(C)(C)[C@@H]5CC[C@]43C)[C@@H]12`, the growth is 43.2% in the experiment on DU-145 prostate; -26.3% (active) in the experiment on K-562 leukemia; -57.3% (active) in the experiment with MALME-3M melanoma; 1.97% (active) with MDA-MB-231 breast; 26% with RXF 393 renal; 45.9% with SF-268 CNS. Further, the growth with SF-295 CNS was 84.2%; in the experiment with SF-539 CNS, 78.8%; in the experiment with UACC-257 melanoma, -12.8% (active); in the experiment on M14 melanoma, -76.3% (active); with HCT-15 colon, 6.17% (active); in the experiment with HT29 colon, -42.5% (active). Also, the growth was 91.2% in the experiment with SNB-75 CNS; 49% in the experiment on SNB-19 CNS; -63.9% (active) in the experiment with U251 CNS; -4.88% (active) in the experiment on SK-MEL-5 melanoma; -29.5% (active) with UACC-62 melanoma; -89.7% (active) in the experiment on LOX IMVI melanoma. Besides, the growth in the experiment with SK-MEL-28 melanoma is -10.8% (active).

On to `O=C(C1CCCCC1)[C@@H]1[C@]2(C(=O)NC3CCCCC32)[C@@H]2CCCN2[C@@]12C(=O)NC1CCC(Cl)CC12` (stereo partly specified), for which the growth was -98% [100 µM] (active) with DU-145 prostate; -66% [100 µM] (active) in the experiment on K-562 leukemia; -66.4% [100 µM] (active) in the experiment on MALME-3M melanoma; -71.7% [100 µM] (active) in the experiment on MDA-MB-231 breast; -66.6% [100 µM] (active) in the experiment with RXF 393 renal; -77.4% [100 µM] (active) with SF-268 CNS. Moreover, the growth with SF-295 CNS was -92.5% [100 µM] (active); in the experiment with SF-539 CNS, -93.3% [100 µM] (active); in the experiment on UACC-257 melanoma, -77.8% [100 µM] (active); in the experiment on M14 melanoma, -83.2% [100 µM] (active); in the experiment with HCT-15 colon it was -83.4% [100 µM] (active); with HT29 colon, -85.2% [100 µM] (active). The growth in the experiment with SNB-75 CNS was -68.8% [100 µM] (active); in the experiment with SNB-19 CNS, -92.5% [100 µM] (active); in the experiment on PC-3 prostate, -87.9% [100 µM] (active); in the experiment with SK-MEL-5 melanoma, -97.1% [100 µM] (active); with UACC-62 melanoma it was -95.4% [100 µM] (active); in the experiment on LOX IMVI melanoma, -83.4% [100 µM] (active).

(Values after PubChem BioAssay (NCI).)
